Assay results as given in PubChem BioAssay AID720704 (The Scripps Research Institute Molecular Screening Center, 2013).
Out of some 370,000 compounds screened, about 660 (0.18%) were called active. This is one part of a sample in which actives are shown more often than they occur. Values without a mark were called inactive. Rule as the data show it: active = inhibition above about 11%; inactive = the rest.

Molecular target: 1-phosphatidylinositol 4,5-bisphosphate phosphodiesterase beta-3 (Homo sapiens) (UniProt Q01970)
Sequence (Q01970 whole entry, looked up): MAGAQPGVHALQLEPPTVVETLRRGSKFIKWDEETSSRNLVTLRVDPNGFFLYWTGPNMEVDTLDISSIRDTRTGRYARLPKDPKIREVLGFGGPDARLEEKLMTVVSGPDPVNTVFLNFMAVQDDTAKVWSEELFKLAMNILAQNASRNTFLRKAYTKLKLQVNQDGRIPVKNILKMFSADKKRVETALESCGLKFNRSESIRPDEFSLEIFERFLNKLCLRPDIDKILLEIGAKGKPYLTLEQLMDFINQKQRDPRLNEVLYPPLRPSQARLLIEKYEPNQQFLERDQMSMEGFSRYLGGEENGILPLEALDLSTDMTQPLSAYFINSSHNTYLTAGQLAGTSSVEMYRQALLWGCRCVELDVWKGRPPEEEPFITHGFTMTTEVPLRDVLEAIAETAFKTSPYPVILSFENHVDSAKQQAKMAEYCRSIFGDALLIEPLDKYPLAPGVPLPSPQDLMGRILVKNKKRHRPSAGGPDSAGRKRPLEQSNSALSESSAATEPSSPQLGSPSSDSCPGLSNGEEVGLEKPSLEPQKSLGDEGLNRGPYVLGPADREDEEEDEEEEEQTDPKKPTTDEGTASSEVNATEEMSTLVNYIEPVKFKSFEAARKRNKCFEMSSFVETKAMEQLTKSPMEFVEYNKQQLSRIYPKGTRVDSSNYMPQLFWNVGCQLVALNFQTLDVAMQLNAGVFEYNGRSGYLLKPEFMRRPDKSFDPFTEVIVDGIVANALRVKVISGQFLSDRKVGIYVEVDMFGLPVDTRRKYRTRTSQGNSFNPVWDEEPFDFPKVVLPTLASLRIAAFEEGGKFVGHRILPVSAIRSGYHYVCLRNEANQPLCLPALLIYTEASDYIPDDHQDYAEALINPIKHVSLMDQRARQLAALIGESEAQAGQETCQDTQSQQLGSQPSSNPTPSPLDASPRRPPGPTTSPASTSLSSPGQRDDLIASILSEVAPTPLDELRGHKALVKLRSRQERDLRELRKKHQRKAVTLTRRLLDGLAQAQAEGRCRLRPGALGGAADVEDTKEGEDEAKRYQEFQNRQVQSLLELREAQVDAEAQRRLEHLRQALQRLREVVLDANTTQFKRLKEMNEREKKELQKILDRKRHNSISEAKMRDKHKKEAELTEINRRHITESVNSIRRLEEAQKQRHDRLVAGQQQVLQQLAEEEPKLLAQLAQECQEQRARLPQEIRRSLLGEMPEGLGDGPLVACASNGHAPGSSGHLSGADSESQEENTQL
Experiment: human PLC-beta3 inhibitors, primary screen, biochemical, fluorescence (AID 720704);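 also: 0% = median of compound wells on plate and 100% = full blocker control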
Conditions: Purified PLC-beta3, fluorogenic substrate, at 12.2 µM, hits give high values

`O=C(c1ccc2c(c1)OCO2)N1CCNc2ccccc2C1` was tested. Which inhibition did it give?
Its inhibition is 12.9% (active).

With `CCOCCCNC(=O)C1(O)c2cc(Br)ccc2NC(=O)N1c1ccc(C)c(C)c1` (centres undefined) as the molecule, how does the inhibition read?
Its inhibition is 0.25%.

How did the inhibition turn out when `O=C1CCC(C(=O)N2CCC(O)(c3ccccc3)CC2)CN1CCc1ccccc1` (centres undefined) was run?
The inhibition was -8.61%.

How did the inhibition turn out when `O=C1CCN(Cc2ccccc2)CCN1[C@H](CSc1ccccc1)c1ccccc1` was run?
Its inhibition is -6.78%.

With `CCC(C(=O)NCCC(C)C)N(Cc1ccccc1Cl)C(=O)c1snc(C(N)=O)c1N` (centres undefined) as the molecule, how does the inhibition read?
The inhibition was -123%.

Which inhibition does the source give for `O=C(COC(=O)c1ccc(F)c(S(=O)(=O)N2CCOCC2)c1)NCc1ccc2c(c1)OCO2` here?
Its inhibition is -5.58%.

Which inhibition does the source give for `O=C(CSc1nc2ccccc2o1)N1CCN(c2ccc(Cl)cc2)CC1` here?
Its inhibition is -0.03%.

For `O=c1ccc2c(-c3ccccc3S(=O)(=O)O)c3ccc(O)c(O)c3oc-2c1O`, which inhibition is on record?
Its inhibition is 11.7% (active).

How did the inhibition turn out when `O=C(NCc1ccccc1Cl)C(=O)NCC1CCCN1S(=O)(=O)c1cccs1` (centres undefined) was run?
Its inhibition is -11.5%.

For `Cn1ncc2c(NNC(=O)Cc3cccc4ccccc34)ncnc21`, which inhibition is on record?
Its inhibition is 1.27%.

Which inhibition does the source give for `CCCNC(=O)NC(=O)COC(=O)CC(NC(N)=O)c1ccc(Cl)cc1` (centres undefined) here?
Its inhibition is 0.66%.

How did the inhibition turn out when `O=C(COC(=O)c1ncc(Cl)c(Cl)c1Cl)NNC(=O)c1ccccc1` was run?
Its inhibition is -12.2%.

`Cc1cc(Cl)ccc1OCCCC(=O)Nc1cccc(-n2cnnn2)c1` was tested. Which inhibition did it give?
Its inhibition is -7.06%.

How did the inhibition turn out when `CC(C)c1nc2oc3c(N4CCN(C)CC4)ncnc3c2c2c1CCC2` was run?
The inhibition was -17.2%.

`COc1ccc(CC(NC(C)=O)C(=O)NC2CCN(C(=O)c3ccc(OC)c(OC)c3)CC2)cc1OC` (centres undefined) was tested. Which inhibition did it give?
The inhibition was 2.51%.

For `O=C(NC(CC(=O)N1CCN(c2ccccc2)CC1)c1ccccc1)c1ccccc1Cl` (centres undefined), which inhibition is on record?
Its inhibition is 2.68%.

For `COc1ccc(S(=O)(=O)N2CCC(C(=O)OCC(=O)c3ccccc3)CC2)cc1[N+](=O)[O-]`, which inhibition is on record?
The inhibition was 10.8% (active).

`COc1ccc(C(=O)NC2CC2)cc1OC1CCN(Cc2ccc(SC)cc2)CC1` was tested. Which inhibition did it give?
The inhibition was -5.08%.

For `COCCCn1cc(CN2CC(N(C)C)CS2(=O)=O)nn1` (centres undefined), which inhibition is on record?
The inhibition was -1.16%.

With `CCCc1nc2ccccc2n1C(C)C(=O)NC(C)(C)C` (centres undefined) as the molecule, how does the inhibition read?
Its inhibition is 1.17%.

Which inhibition does the source give for `CC1=CC(=O)C=CC1(C)C(Cl)(Cl)Cl` (centres undefined) here?
The inhibition was 0.48%.

With `CC1=C(C)C(=O)OC(C(C)C2CCC3C4CC=C5CC(OC6OC(COC7OC(CO)C(O)C(O)C7O)C(O)C(O)C6O)CC(O)C5(C)C4CCC23C)C1` (centres undefined) as the molecule, how does the inhibition read?
The inhibition was 4.96%.

For `CC(=O)C12CC(C)=C(C)CC1CC1C3CCC4=CC(=O)CCC4(C)C3CCC12C` (centres undefined), which inhibition is on record?
The inhibition was 16.1% (active).

How did the inhibition turn out when `CC[C@]12c3[nH]c4ccc(Cl)cc4c3CCN1C(=O)[C@@H](CC(=O)NCCCOC)C[C@@H]2C(=O)N1CCN(C(=O)C2CC2)CC1` was run?
Its inhibition is -4.01%.

How did the inhibition turn out when `Cc1nnc(SC(C)C(=O)Nc2ccc(S(=O)(=O)NC3CCCCC3)cc2)s1` (centres undefined) was run?
Its inhibition is 4.91%.

`CSCCC(NC(=O)c1cc([N+](=O)[O-])cc([N+](=O)[O-])c1)c1nc2ccccc2[nH]1` (centres undefined) was tested. Which inhibition did it give?
Its inhibition is -1.97%.

`COc1cc(OC)c(C(=O)N2CCCC2)cc1OC` was tested. Which inhibition did it give?
Its inhibition is -8.68%.

`O=C(C(=O)N1CCN(c2ccccc2)CC1)c1ccc2c(c1)OCO2` was tested. Which inhibition did it give?
The inhibition was -0.14%.

`CN(C(=O)c1cccc(NC(=O)Cc2cccc(NC(=O)C3CCCN(C(=O)C4CC4)C3)c2)c1)C1CCC1` (centres undefined) was tested. Which inhibition did it give?
Its inhibition is 1.11%.
